In the supplement of paper PMC10849652:
Targets with a hit are over-represented here; the source holds about 8,800 in all. About 0.5% of all pairs of compound and target were hits. Values without a mark were called inactive.

Experiments:
Experiment in all cases: log2 fold change, soluble protein after heating vs DMSO (PISA); higher = thermal stabilisation; K562 lysate, 10 uM; active = over 0.2 and 3.5 SD of the protein, either way, in both replicates (recomputed)
erlotinib = compound: C#Cc1cccc(Nc2ncnc3cc(OCCOC)c(OCCOC)cc23)c1 [erlotinib]
Procedure, shortened: (§1)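 K562 pellets were dounce-homogenised in PBS pH 7.4 containing 1 mM MgCl2, and the crude extract, at 1 mg/mL protein, was exposed to 10 μM compound for 30 min. Aliquots were heated for 3 min across 48°C-58°C, pooled, brought to 0.5% NP-40 at 4°C and spun at 21,000xg for 90 min, with the supernatant taken as soluble protein. TMTpro 16plex LC-MS/MS with equalised channel sums quantified that protein. Values are log-two fold changes in thermal stability relative to solvent controls, taken from duplicates.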

[1] = compound: C/C(=N\NC(=O)C1=CC(=CC=C1)S(=O)(=O)N2CCOCC2)/C3=C(C=CC(=C3)Cl)O
Procedure, shortened: as §1

[2] = compound: C1=CC(=CC=C1C2=NC3=C(N2)C=C(C=C3)C(=O)N)OC4=CC=C(C=C4)Cl
Procedure, shortened: as §1

[3] = compound: C1=CC2=C(C=CC(=C2)/C=C\3/C(=O)NC(=NCC4=CC=CS4)S3)N=C1
Procedure, shortened: as §1

[4] = compound: C1=CC2=NC=CN=C2C=C1/C=C/3\C(=O)NC(=O)S3
Procedure, shortened: as §1

[5] = compound: C1=CC=C(C=C1)C2=NC(=C(N2)C3=CC=NC=C3)C4=CC(=C(C=C4)Cl)O
Procedure, shortened: as §1

[6] = compound: C1=CC=C2C(=C1)C3=NNC4=CC=CC(=C43)C2=O
Procedure, shortened: as §1

[7] = compound: C1CCN(C1)C(=O)NC2=CC=CC(=C2)NC3=NC=C(C(=N3)NCCC4=CN=CN4)Br
Procedure, shortened: as §1

[8] = compound: C1CN(CCC1(CC2=CC=C(C=C2)Cl)N)C3=NC=NC4=C3C=CN4
Procedure, shortened: as §1

IRAK-1-4 Inhibitor I = compound: C1COCCN1CCN2C3=CC=CC=C3N=C2NC(=O)C4=CC(=CC=C4)[N+](=O)[O-] [IRAK-1-4 Inhibitor I]
Procedure, shortened: as §1

ibrutinib = compound: C=CC(=O)N1CCC[C@@H](n2nc(-c3ccc(Oc4ccccc4)cc3)c3c(N)ncnc32)C1 [ibrutinib]
Procedure, shortened: as §1

[9] = compound: CC(=O)c1cnc2ccc(-c3cc(Cl)c(O)c(Cl)c3)nc2c1N[C@H]1CC[C@H](CN(C)C)CC1
Procedure, shortened: as §1

ralimetinib = compound: CC(C)(C)Cn1c(N)nc2ccc(-c3[nH]c(C(C)(C)C)nc3-c3ccc(F)cc3)nc21 [ralimetinib]
Procedure, shortened: as §1

[10] = compound: CC(C)(O)CC(=O)NCCn1ccc2ncnc(Nc3ccc(Oc4cccc(C(F)(F)F)c4)c(Cl)c3)c21
Procedure, shortened: as §1

[11] = compound: CC(C)C1=C2N=C(C=C(N2N=C1)NCC3=CC=CC=C3)NCCCCCCN
Procedure, shortened: as §1

[12] = compound: CC1=C(C(CC(=O)N1)C2=CC=C(C=C2)C(F)(F)F)C(=O)NC3=C(C=C4C(=C3)C=NN4)F
Procedure, shortened: as §1

[13] = compound: CC1=C(C2=C(C=C1)C(=O)C3=CC=CC=C3N2CCCN)C
Procedure, shortened: as §1

[14] = compound: CC1=C(C=C(C=C1)NC(=O)C2=CC(=CC=C2)C(C)(C)C#N)NC3=CC4=C(C=C3)N=CN(C4=O)C
Procedure, shortened: as §1

[15] = compound: CC1=C(C=C(C=C1)NC(=O)C2=CC(=CC=C2)N(C)C)NC(=O)C3=CC=C(C=C3)O
Procedure, shortened: as §1

[16] = compound: CC1=CC=C(C=C1)SC2=C3C=C(SC3=CN=C2)C(=O)N
Procedure, shortened: as §1

UniProt Q86WJ1, sequence (Q86WJ1 whole entry, looked up): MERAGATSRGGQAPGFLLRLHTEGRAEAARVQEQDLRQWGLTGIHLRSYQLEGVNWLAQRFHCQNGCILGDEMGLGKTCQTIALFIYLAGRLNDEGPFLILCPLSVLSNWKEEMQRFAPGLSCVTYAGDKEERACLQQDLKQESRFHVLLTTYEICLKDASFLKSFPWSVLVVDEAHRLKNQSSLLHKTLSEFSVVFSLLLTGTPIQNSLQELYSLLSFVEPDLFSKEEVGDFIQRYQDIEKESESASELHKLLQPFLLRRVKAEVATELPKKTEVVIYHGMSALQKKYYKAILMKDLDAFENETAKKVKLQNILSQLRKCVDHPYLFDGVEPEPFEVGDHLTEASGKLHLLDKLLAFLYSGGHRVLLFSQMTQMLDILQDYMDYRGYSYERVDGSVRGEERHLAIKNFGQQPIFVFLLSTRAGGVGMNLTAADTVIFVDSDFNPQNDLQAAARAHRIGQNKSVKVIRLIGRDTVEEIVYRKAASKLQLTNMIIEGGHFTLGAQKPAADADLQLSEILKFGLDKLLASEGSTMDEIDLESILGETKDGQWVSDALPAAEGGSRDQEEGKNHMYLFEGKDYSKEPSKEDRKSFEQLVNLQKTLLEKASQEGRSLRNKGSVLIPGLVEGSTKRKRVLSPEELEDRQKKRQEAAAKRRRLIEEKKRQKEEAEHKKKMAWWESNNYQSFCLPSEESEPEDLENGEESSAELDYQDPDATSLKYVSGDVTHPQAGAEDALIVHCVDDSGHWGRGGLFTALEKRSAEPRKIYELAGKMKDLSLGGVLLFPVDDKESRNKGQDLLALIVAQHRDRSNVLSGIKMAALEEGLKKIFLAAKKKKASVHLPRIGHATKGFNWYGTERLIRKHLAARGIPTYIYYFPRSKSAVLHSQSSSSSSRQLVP
UniProt P33681, sequence (P33681 whole entry, looked up): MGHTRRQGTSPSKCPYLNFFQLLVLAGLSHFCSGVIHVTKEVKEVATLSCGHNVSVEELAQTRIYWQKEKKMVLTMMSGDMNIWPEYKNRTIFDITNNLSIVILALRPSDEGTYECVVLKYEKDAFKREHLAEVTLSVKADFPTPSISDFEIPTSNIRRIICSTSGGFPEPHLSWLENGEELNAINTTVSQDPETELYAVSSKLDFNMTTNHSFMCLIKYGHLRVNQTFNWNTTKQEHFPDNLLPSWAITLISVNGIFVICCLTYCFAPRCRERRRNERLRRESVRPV
UniProt O43303, sequence (O43303 whole entry, looked up): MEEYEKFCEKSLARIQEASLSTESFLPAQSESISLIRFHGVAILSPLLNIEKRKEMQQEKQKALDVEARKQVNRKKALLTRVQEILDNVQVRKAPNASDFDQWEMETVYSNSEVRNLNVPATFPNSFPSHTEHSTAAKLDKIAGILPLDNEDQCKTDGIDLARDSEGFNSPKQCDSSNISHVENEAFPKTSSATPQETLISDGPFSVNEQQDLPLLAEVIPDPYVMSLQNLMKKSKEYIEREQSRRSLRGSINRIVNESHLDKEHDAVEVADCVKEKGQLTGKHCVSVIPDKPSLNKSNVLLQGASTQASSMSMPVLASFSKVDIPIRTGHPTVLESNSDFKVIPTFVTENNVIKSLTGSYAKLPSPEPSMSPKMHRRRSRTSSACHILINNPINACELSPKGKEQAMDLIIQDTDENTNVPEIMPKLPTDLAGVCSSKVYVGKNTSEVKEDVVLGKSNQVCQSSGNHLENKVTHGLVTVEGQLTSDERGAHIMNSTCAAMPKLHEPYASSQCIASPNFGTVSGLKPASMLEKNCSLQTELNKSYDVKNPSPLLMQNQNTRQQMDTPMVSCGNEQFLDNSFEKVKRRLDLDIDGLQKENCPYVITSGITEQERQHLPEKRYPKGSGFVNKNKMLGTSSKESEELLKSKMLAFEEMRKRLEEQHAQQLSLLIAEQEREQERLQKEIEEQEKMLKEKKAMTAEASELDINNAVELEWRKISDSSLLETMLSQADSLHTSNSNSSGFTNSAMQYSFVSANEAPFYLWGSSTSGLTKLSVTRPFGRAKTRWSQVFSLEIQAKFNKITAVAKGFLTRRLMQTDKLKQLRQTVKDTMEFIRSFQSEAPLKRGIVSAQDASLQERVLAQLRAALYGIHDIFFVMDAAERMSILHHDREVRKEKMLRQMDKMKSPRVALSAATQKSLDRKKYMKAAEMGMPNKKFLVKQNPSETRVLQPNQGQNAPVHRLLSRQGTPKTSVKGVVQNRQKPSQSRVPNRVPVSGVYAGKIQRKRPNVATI
UniProt Q9Y297, sequence (Q9Y297 whole entry, looked up): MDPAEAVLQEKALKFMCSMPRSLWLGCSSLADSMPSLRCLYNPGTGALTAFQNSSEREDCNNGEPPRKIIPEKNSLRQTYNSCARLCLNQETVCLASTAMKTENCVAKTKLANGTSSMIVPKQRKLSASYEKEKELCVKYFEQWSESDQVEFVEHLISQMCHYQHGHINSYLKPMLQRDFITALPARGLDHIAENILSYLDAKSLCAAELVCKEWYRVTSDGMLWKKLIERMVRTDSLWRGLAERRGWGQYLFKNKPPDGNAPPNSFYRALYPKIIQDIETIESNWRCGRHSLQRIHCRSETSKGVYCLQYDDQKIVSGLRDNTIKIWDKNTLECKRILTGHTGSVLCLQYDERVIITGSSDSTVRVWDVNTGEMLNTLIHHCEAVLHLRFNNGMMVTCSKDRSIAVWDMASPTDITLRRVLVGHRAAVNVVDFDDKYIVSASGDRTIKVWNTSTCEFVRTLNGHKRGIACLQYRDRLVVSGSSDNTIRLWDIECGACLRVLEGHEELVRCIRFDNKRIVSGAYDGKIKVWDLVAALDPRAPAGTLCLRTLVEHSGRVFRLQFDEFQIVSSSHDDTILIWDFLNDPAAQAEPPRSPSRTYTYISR
UniProt Q53HL2, sequence (Q53HL2 whole entry, looked up): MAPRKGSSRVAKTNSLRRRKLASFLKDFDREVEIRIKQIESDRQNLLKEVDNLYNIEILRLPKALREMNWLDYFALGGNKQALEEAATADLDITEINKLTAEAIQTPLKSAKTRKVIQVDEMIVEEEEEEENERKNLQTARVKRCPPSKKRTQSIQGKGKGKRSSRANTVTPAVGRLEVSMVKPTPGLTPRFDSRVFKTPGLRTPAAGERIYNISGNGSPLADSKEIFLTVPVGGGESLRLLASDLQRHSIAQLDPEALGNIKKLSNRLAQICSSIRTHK
UniProt P49336, sequence (P49336 whole entry, looked up): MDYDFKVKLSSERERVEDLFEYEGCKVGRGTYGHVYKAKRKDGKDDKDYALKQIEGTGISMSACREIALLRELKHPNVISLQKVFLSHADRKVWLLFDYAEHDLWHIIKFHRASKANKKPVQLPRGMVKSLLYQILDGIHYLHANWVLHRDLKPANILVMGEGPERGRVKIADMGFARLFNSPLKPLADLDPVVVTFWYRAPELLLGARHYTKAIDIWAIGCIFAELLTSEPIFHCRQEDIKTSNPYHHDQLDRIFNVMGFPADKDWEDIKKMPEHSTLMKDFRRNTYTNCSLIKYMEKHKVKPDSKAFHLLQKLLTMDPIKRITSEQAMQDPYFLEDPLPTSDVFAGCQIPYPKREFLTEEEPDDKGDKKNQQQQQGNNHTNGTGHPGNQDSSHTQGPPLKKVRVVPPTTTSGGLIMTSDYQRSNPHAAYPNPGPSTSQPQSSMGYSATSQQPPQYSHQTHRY
UniProt P83916, sequence (P83916 whole entry, looked up): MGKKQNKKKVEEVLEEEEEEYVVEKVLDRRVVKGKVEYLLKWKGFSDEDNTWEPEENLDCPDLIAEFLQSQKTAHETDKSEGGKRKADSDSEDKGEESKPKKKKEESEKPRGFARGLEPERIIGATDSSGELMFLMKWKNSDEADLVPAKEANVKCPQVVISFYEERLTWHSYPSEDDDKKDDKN
UniProt Q00537, sequence (Q00537 whole entry, looked up): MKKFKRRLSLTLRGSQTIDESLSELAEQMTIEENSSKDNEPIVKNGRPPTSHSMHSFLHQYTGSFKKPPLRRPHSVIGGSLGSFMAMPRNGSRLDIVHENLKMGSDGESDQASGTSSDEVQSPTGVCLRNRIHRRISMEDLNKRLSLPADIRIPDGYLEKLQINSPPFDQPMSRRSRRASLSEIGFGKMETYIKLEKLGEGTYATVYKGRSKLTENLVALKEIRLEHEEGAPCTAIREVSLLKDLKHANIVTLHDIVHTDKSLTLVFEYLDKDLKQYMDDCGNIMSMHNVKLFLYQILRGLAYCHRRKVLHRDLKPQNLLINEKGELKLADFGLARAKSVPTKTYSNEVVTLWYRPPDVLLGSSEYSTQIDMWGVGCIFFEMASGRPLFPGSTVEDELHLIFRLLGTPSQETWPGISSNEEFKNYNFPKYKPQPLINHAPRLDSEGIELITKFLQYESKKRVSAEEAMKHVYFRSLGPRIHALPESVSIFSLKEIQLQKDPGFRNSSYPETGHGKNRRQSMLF
UniProt P46527, sequence (P46527 whole entry, looked up): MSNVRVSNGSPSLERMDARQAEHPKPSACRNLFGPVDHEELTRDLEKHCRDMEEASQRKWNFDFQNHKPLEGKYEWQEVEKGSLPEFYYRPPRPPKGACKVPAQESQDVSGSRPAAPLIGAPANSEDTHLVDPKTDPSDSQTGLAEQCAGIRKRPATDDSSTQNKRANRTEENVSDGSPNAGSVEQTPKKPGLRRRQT
UniProt Q96B23, sequence (Q96B23 whole entry, looked up): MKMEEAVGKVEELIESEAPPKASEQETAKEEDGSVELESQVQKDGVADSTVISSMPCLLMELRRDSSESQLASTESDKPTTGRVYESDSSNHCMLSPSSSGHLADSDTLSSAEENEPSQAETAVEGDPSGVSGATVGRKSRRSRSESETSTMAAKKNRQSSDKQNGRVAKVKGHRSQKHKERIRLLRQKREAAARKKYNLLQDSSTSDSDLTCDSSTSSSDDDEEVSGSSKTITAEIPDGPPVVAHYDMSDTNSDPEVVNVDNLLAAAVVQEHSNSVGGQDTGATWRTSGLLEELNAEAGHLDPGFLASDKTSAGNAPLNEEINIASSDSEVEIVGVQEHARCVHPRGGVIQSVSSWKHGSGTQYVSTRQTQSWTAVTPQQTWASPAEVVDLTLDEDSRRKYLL

| Target | log2 fold change (erlotinib) | log2 fold change [1] | log2 fold change [2] | log2 fold change [3] | log2 fold change [4] | log2 fold change [5] | log2 fold change [6] | log2 fold change [7] | log2 fold change [8] | log2 fold change (IRAK-1-4 Inhibitor I) | log2 fold change (ibrutinib) | log2 fold change [9] | log2 fold change (ralimetinib) | log2 fold change [10] | log2 fold change [11] | log2 fold change [12] | log2 fold change [13] | log2 fold change [14] | log2 fold change [15] | log2 fold change [16] |
| --- | --- | --- | --- | --- | --- | --- | --- | --- | --- | --- | --- | --- | --- | --- | --- | --- | --- | --- | --- | --- |
| ATP2B4 (UniProt P23634) | 0.021 | 0.023 | 0.012 | 0.024 | 0.019 | -0.015 | -0.018 | 0.017 | 0.045 | -0.028 | 0.06 | -0.026 | -0.056 | -0.029 | -0.018 | 0.033 | -0.034 | 0.089 | 0.051 | -0.003 |
| CHD3 isoform 3 (UniProt Q12873) | 0.003 | -0.022 | -0.025 | -0.01 | 0.003 | 0.002 | -0.017 | -0.058 | 0.005 | -0.032 | -0.003 | 0.021 | -0.01 | -0.021 | -0.001 | 0.019 | -0.018 | 0 | -0.013 | 0.007 |
| C18orf25 isoform 2 (UniProt Q96B23) | 0.031 | 0.098 | -0.059 | -0.002 | 0.185 | 0.055 | -0.011 | -0.01 | -0.063 | 0.003 | 0.126 | 0.1 | -0.065 | -0.027 | -0.013 | -0.088 | 0.015 |  | -0.017 | -0.076 |
| CDK5RAP1 (UniProt Q96SZ6) | -0.059 | 0.007 | -0.029 | 0.005 | -0.392 (active) | 0.043 | 0.016 | -0.016 | 0.041 | -0.018 | -0.369 |  | -0.018 | -0.062 | 0.122 | -0.002 | -0.027 | -0.001 | 0.045 |  |
| CDK8 (UniProt P49336) | -0.012 | -0.059 | 0.028 | -0.128 | 0.068 | 0.004 | 0.128 |  |  | 0.029 | 0.006 | 0.097 | -0.041 | -0.011 | -0.073 | -0.058 | 0.095 | 0.088 | 0.016 | 0.16 |
| CDK17 isoform 2 (UniProt Q00537) | -0.156 | -0.007 | 0.173 | 0.099 | -0.114 | 0.005 | 0.046 | 0.124 | 0.068 | 0.055 | -0.029 |  | -0.019 | -0.003 | -0.037 | -0.162 | -0.08 | 0.029 | 0.057 |  |
| BBS7 (UniProt Q8IWZ6) | -0.095 | 0.146 | -0.014 | -0.034 |  | 0.057 | -0.098 | -0.068 | 0.082 | 0.022 |  |  | 0.047 | 0.015 | -0.021 | 0.077 | 0.182 | 0.181 | -0.013 |  |
| CD80 (UniProt P33681) | -0.139 | 0.041 | 0.063 | -0.013 |  | -0.087 | -0.02 | 0.058 | -0.029 | 0.096 |  | 0.034 | 0.207 | -0.051 | -0.136 | 0.106 | -0.084 | 0.043 | -0.119 | 0.014 |
| CCP110 (UniProt O43303) | 0.081 | -0.436 (active) | 0.046 | -0.022 | 0.03 | -0.088 | -0.047 | -0.051 | 0.051 | 0.075 | -0.008 |  | 0.082 | 0.001 | 0.054 |  | -0.186 | 0.01 | 0.113 |  |
| ATG10 (UniProt Q9H0Y0) | 0.062 | 0.043 | -0.011 | -0.012 | -0.01 | 0.035 | 0.086 | -0.004 | -0.004 | 0.022 | 0.057 |  | 0.001 | -0.013 | -0.062 | -0.132 | 0.063 | 0.053 | 0.012 |  |
| AUH (UniProt Q13825) | 0.003 | -0.031 | 0.083 | -0.042 | 0.111 | 0.027 | -0.035 | 0.026 | -0.045 | -0.008 | 0.024 | 0.103 | -0.161 | -0.003 | 0.011 |  | -0.304 | 0.015 | -0.132 | -0.058 |
| CACUL1 (UniProt Q86Y37) | 0.232 | -0.048 | 0.087 | 0.044 |  | 0.027 | 0.045 | 0.042 | 0.023 | 0.016 |  | 0.164 | -0.023 | 0.073 | 0.027 |  | -0.165 | -0.126 | 0.115 | -0.09 |
| BTRC (UniProt Q9Y297) | 0.002 | 0.085 | -0.078 | 0.001 | 0 | -0.007 | 0.029 | -0.138 | -0.028 | 0.018 | 0.026 | 0.012 | 0.068 | -0.033 | 0.045 | 0.015 |  |  | 0.075 | -0.002 |
| CCDC85B (UniProt Q15834) | -0.126 | 0.22 | -0.066 | -0.022 | -0.001 | -0.058 | 0.015 | -0.361 | -0.203 | 0.011 | 0.215 | -0.248 | -0.001 | 0.05 | 0.056 |  | 0.004 | -0.016 | -0.163 | 0.014 |
| CDKN1B (UniProt P46527) | -0.079 | -0.067 | 0.011 | 0.012 | 0.026 | -0.038 | 0.03 | 0.045 | 0.003 | -0.086 | 0.141 | 0.013 | 0.037 | 0.069 | -0.037 |  | -0.053 | -0.325 | -0.019 | 0.017 |
| CDCA8 (UniProt Q53HL2) | 0.112 | 0.054 | 0.009 | -0.071 | -0.12 |  | -0.246 | -0.01 | -0.054 |  | 0.047 |  |  |  | -0.082 | 0.038 | 0.011 |  |  |  |
| CHD1L (UniProt Q86WJ1) | -0.017 | 0.007 | -0.028 | 0.036 | 0.031 | -0.014 | -0.054 | -0.012 | 0.013 | 0.003 | -0.032 | 0.03 | 0.024 | -0.011 | -0.001 | 0.008 | -0.043 | 0.029 | 0.061 | 0.019 |
| CBX1 (UniProt P83916) | -0.012 | -0.158 | -0.012 | -0.006 | 0.03 | -0.017 | 0.017 | 0.008 | 0.03 | 0.029 | -0.002 | 0.021 | -0.006 | -0.023 | -0.039 | -0.033 | -0.024 | 0.007 | -0.003 | -0.046 |
